Compound activity from PubChem.
hcDAF-12 act – activators of H. contortus DAF-12 nuclear receptor; HEK293 hcDAF-12 lit1-tk-luc reporter, luminescence; 0% DMSO, 100% Δ7-dafachronic acid; activation, % at 6.8 µM; 1.4% of 370,000 active; AID 652067;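 active = activation above the mean of all tested compounds plus 3 SD, cut at about 5.5% in these data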;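 also: 100% = response to 3 µM Δ7-dafachronic acid high control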
hgDAF-12 ag – hgDAF-12 agonism, primary luciferase screen | activation, % at 6.8 µM | HEK293 GAL4-hgDAF12 UAS-luciferase reporter, agonist luminescence; normalized to butyrate control | AID 687014 | 1.8% of 370,000 active;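 active = activation above a cutoff set at the mean of all screened compounds plus 3 SD, cut at about 10% in these data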;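 also: 0% = DMSO wells and 100% = sodium butyrate wells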
SMARCA2 activ – activators of SMARCA2 function. MG213 cells, MMTV-luciferase reporter, dexamethasone, overnight. activation, % at 9.1 µM. 1% of 370,000 active. AID 652017; in the data active = activation above about 7.8%;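 also: 0% = vehicle wells and 100% = reference activator wells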
DAX1 inh-1 – inhibitors of human orphan nuclear receptor DAX1 (NR0B1); P51843; HEK293 Gal4-DAX1 luciferase reporter, luminescence; inhibition, % at 6.75 µM; 0.99% of 340,000 active; AID 504766;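 active = inhibition above the mean over all tested compounds plus 3 SD, cut at about 4.2% in these data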;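 also: 0% = DAX1-transfected cells with DMSO and 100% = empty-vector control cells with DMSO; inhibition shows as a rise in luminescence from relieved DAX1 repression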
Target sequence (P51843 207-470 limits assumed): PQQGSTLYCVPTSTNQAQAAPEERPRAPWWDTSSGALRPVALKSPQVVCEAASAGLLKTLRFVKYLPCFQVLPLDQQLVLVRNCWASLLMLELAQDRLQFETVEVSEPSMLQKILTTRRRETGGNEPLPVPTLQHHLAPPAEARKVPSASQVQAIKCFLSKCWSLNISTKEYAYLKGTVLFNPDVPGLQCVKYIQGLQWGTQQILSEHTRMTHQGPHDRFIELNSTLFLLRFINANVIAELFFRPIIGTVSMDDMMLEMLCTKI
DAX1 inh-2 – blocks DAX1 repression of SF-1 activated StAR promoter; HEK293T StAR-luciferase reporter, SF-1/DAX-1 repression relief; inhibition, % at 6.8 µM; 1.1% of 370,000 active; AID 652010;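 active = inhibition above the mean over all tested compounds plus 3 SD, cut at about 3.6% in these data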;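 also: 0% = DAX-1 cells with DMSO and 100% = cells lacking DAX-1 with DMSO; higher inhibition means more luminescence from relief of DAX-1 repression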
ssDAF12 agonist – S. stercoralis DAF-12 activation, primary screen. HEK293 ssDAF-12/GRIP1 lit1-tk-luc reporter, luminescence; % of 3 µM dafachronic acid response. AID 652126. 1% of 370,000 active. activation, % at 6.8 µM;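 active = activation above the mean over all tested compounds plus 3 SD, cut at about 0.9% in these data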;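 also: 0% = DMSO-only wells and 100% = 3 µM delta7-dafachronic acid wells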
LXR ag – counter-screen for hcDAF-12 agonists: agonists of human LXR-beta; HEK293 Gal4-LXR tk-luc reporter, luminescence, 24 h; normalized: DMSO 0%, positive control 100%; AID 743027; activation, % at 6.8 µM; shares compounds with hcDAF-12 act; 3,400 tested, under 10 active;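 active = mean percent activation of the reporter above a cutoff set as the average over tested compounds plus their standard deviation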
hcDAF12 conf – confirmation of H. contortus DAF-12 agonists. shares compounds with hcDAF-12 act. HEK293 hcDAF-12 lit1-tk-luc reporter, luminescence; % of Δ7-dafachronic acid response. activation, % at 6.8 µM. 61% of 3,400 active;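 active = mean activation across triplicate tests above the threshold derived from the earlier primary screen, cut at about 5.5% in these data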;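 also: 0% = DMSO only wells and 100% = 3 µM Δ7-dafachronic acid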
Starred values were filed as active, the others as inactive; · = no result shown. Most compounds without a hit are left out; they make up all but 4.8% or so of the library.

SMILES | hcDAF-12 act | hgDAF-12 ag | SMARCA2 activ | DAX1 inh-1 | DAX1 inh-2 | ssDAF12 agonist | LXR ag | hcDAF12 conf
O=C(Nc1ccccc1)Nc1nnc(-c2cccs2)s1 | 6.6* | 4.3 | 1.0 | 0.5 | 1.0 | -0.2 | 0.4 | 0.3
O=C1c2ccccc2CC1Sc1nnc(-c2ccccn2)o1 (stereo unspecified) | 6.7* | 6.6 | 2.6 | -0.7 | 0.5 | 0.5 | 0.1 | 4.6
N/C(=N\OC(=O)c1ccc(Cl)cc1[N+](=O)[O-])c1cccnc1 | 7.0* | 8.0 | 5.1 | 1.5 | 1.0 | 0.3 | 0.3 | 6.4*
C=CCc1ccccc1OCC(O)CNC(C)C (stereo unspecified) | -0.8 | -1.2 | 0.3 | -0.3 | 0.7 | -0.1 | · | ·
O=C(CSc1nnc(-c2cccnc2)n1-c1ccccc1)Nc1ccc2c(c1)OCCO2 | -3.2 | 2.9 | 0.6 | · | -2.2 | -1.7 | · | ·
CC(C)=N/N=C(/c1ccc([N+](=O)[O-])cc1)C12CN3CN(CN(C3)C1)C2 | 6.9* | -0.8 | 1.6 | -0.2 | -0.2 | -1.4 | -0.3 | -0.2
CN(C)CCCNc1c2c(nc3ccccc13)CCC2 | 7.0* | 1.5 | 6.1 | -0.2 | 1.0 | -0.8 | 0.0 | 5.0
Brc1ccc(Cn2nnc(-c3ccc(N4CCOCC4)cc3)n2)cc1 | -2.4 | -1.2 | 0.3 | · | 0.4 | -2.2 | · | ·
NS(=O)(=O)c1ccc(CCNc2nc3c(-c4cccc(F)c4)nnn3c3ccccc23)cc1 | 7.1* | 0.5 | 0.8 | 2.1 | 0.1 | 1.3* | -0.6 | 1.0
O=C(CSc1nnc(-c2ccccc2)n1-c1ccc(Cl)cc1)NN=Cc1c[nH]c2ccccc12 | 2.1 | -3.9 | -4.1 | · | -1.7 | -0.1 | · | ·
COc1ccc(Nc2nnc(SCC(=O)c3cc4ccccc4o3)s2)cc1 | 10.0* | 5.6 | 0.5 | 4.1 | 2.2 | 2.0* | 0.0 | 5.2
COC(=O)C1CCN(C(=O)COC(=O)c2ccc(=O)n(Cc3ccccc3)n2)CC1 | -0.1 | 0.9 | -0.9 | 0.2 | 2.0 | -1.4 | · | ·
O=C(CN1CCc2onc(-c3ccc(-n4cc(C5=CCCCC5)nn4)cc3)c2C1=O)N1CCOCC1 | -1.6 | -1.3 | -3.0 | · | -2.1 | -1.4 | · | ·
Nc1ccccc1N1C(=O)c2cccc3cccc(c23)C1=O | 6.7* | 4.2 | 1.5 | · | 0.5 | 0.2 | 0.1 | 5.3
O=C1CCC(C(=O)N2CCC(CO)CC2)CN1Cc1ccc(Cl)cc1 (stereo unspecified) | 2.2 | -0.9 | -2.5 | -0.2 | 1.8 | -0.1 | · | ·
O=C(N[C@H](C(=O)N1CCC[C@H]1C(=O)NC1CCCC1)C1CCCCC1)c1cccs1 | -1.2 | -4.1 | 1.1 | · | -0.5 | -0.6 | · | ·
O=C(N/N=C/c1ccccc1)C(O)c1ccccc1 (stereo unspecified) | 6.7* | 0.5 | -1.9 | -0.2 | -0.1 | 0.2 | 0.0 | 5.6*
C=CCN1C(=O)[C@H]2CCC=C[C@H]2[C@@H]1c1cccc(C)c1 | -0.9 | -0.2 | -3.0 | -0.9 | -0.2 | -0.2 | · | ·
CNc1cnn(-c2ccc(C)cc2)c(=O)c1Cl | 8.1* | 10.1 | 4.6 | 3.0 | 2.9 | 0.6 | 1.1 | 9.1*
Cc1cccc(C2c3[nH]c4ccccc4c3CCN2C(=O)c2ccc(=O)[nH]c2)n1 (stereo unspecified) | 2.7 | 0.5 | 2.2 | 1.4 | -1.0 | -1.2 | · | ·
CC(=O)c1coc2c1cc(O)c1ccccc12 | -1.6 | 2.0 | 0.3 | -0.7 | 0.1 | -0.8 | · | ·
Cc1nn2c3ccccc3nc2c2ccccc12 | 7.5* | 5.2 | 6.9 | 0.9 | 1.1 | 0.7 | 0.1 | 7.1*
O=C(Nc1c(-c2ccccc2)nc2ncccn12)c1ccc(F)cc1 | 1.4 | 0.8 | -0.1 | · | -1.1 | -0.8 | · | ·
CSc1ccccc1OCc1cc(C(=O)NC2CCc3ccccc32)no1 (stereo unspecified) | 7.6* | 0.0 | -1.1 | 0.1 | -0.9 | -0.5 | -0.3 | 2.0
CCc1ccc(NC(=O)c2cc(-c3ccc4c(c3)OCO4)on2)cc1 | -2.2 | -1.0 | 0.3 | -0.5 | 0.1 | -0.6 | · | ·
